Experimental findings from PubChem BioAssay (EPA / NIEHS) are described below.

Each structure is given as a SMILES string. The source made the active and inactive calls. The calls were made as follows: active = hit-call score of the fitted dose curve at least 0.9, where 1 is the maximum; inactive = score below 0.9.

The first experiment is described as follows: CCTE_Padilla_ZF_Score.Tail: CCTE's 144 Hour Post-fertilization zebrafish Assay Score for Tail Malformation, Padilla Lab (AID 2284414). The method, boiled down:
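Wild-type zebrafish embryos, one per well in 200 uL 10% Hanks', dosed at 6-8 hpf, sealed, and kept at 26 C on a 14:10 h light cycle. Chemical was rinsed out at 5 dpf. Blinded brightfield scoring of tail defects followed at 6 dpf.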
`CC(F)(F)CC(F)(F)F`: the molecule was called inactive.
Turning to `O=S(=O)(F)C(F)(F)C(F)(F)C(F)(F)C(F)(F)F`, the molecule was classed as inactive.
Same read-out and setting: under `COC(F)(C(F)(F)C(F)(F)F)C(F)(C(F)(F)F)C(F)(F)F` (configuration not stated) stands “inactive”.
As to `C=CCOC(F)(C(F)(F)F)C(F)(F)F`, the molecule was called inactive.

Another experiment in a line: CCTE_Padilla_ZF_Score.Blood_pooling: CCTE's 144 Hour Post-fertilization zebrafish Assay Score for Blood Pooling, Padilla Lab (AID 2284415). As to the method:
CCTE_Padilla_ZF_Phenotype_Score is a whole embryo, multiplexed assay using zebrafish ova exposed for 144 hours post fertilization on a 96-well plate.CCTE_Padilla_ZF_Score.Blood_pooling is one of one assay component(s) measured or calculated from the CCTE_Padilla_ZF_Phenotype_Score assay. It is designed to make measurements of zebrafish development as detected with brightfield microscopy of developing zebrafish embryos.Data from the assay component CCTE_Padilla_ZF_Score.Blood_pooling was analyzed into 1 assay endpoints. This assay endpoint, CCTE_Padilla_ZF_Score.Blood_pooling, was analyzed in the positive analysis fitting direction relative to DMSO as the negative control and baseline of activity. Using a type of viability reporter, gain-of-signal activity can be used to understand changes in developmentals as they relate to the whole embryo. To generalize the intended target to other relatable targets, this assay endpoint is annotated to the zebrafish development intended target family, where the subfamily is swim bladder morphogenesis.
Zebrafish husbandry: Wild type adult zebrafish (Danio rerio; undefined outbred stock obtained from Aquatic Research Organisms, Hampton, NH, 03842) were housed in an AAALAC-approved animal facility at 28C with a 14:10 h light: dark cycle (lights on at 08:30 h). Adult fish (2-3 females per male; density = 15-20 adults per tank) were kept in one of several 9-liter (L) flow-through colony tanks (Aquaneering Inc., San Diego, CA). All adults in a colony tank were placed in a 2 L (static) breeding tank (Aquatic Habitats, Apopka, FL) one hour prior to light onset. Typically, adults from two to three colony tanks were mated on the same day. Two hours after light onset the adults were returned to the colony tank. All embryos were gathered from each breeder tank, pooled, and placed in a 28C water bath for 2 h, followed by two washes with 0.06% bleach (v/v) in 10% Hanks' Balanced Salt Solution (13.7 mM NaCl 0.54 mM KCl, 25 uM Na2HPO4, 130 uM CaCl2 100 um MgSO4 and 420 um NaHCO3,), hereafter referred to as Hanks' solution, for 5 min in order to remove any residual bacteria or fungi. Immediately following washing, the embryos were examined, and healthy embryos were separated from dead or unfertilized eggs and moved into fresh Hanks'. Chemical exposures: Zebrafish embryos were exposed in 96-well plates. Between 6- and 8-hours post fertilization (hpf), healthy embryos (with chorions) were transferred, one embryo per well, into 96 well (0.5 mL) microtiter plates (Cell Culture-Treated, Flat-Bottom Microplate 96 well [Corning Costar, Kennebunk, ME; Cat 09-761-145]) filled with 200 uL of Hanks' solution. A random number generator was used to assign the order in which the rows of embryos were plated in 96 well plates each week. […]
As for `CC(F)(F)CC(F)(F)F`, the molecule was classed as inactive.
Still for that read-out and setting: to `O=S(=O)(F)C(F)(F)C(F)(F)C(F)(F)C(F)(F)F` belongs “inactive”; to `COC(F)(C(F)(F)C(F)(F)F)C(F)(C(F)(F)F)C(F)(F)F` (configuration not stated), “inactive”; to `C=CCOC(F)(C(F)(F)F)C(F)(F)F`, “inactive”.

The next experiment in a line: CCTE_Padilla_ZF_Score.Any: CCTE's 144 Hour Post-fertilization zebrafish Assay Score for Any Mortality or Malformation, Padilla Lab (AID 2284416). The essentials: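 Wild-type zebrafish embryos with chorions, one per well in 10% Hanks' from 6–8 hpf, dosed in sealed plates at 26 C, 14:10 h light:dark; rinsed at 5 dpf; blinded scoring at 6 dpf for death or malformation, versus DMSO.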
As to `CC(F)(F)CC(F)(F)F`, the result was inactive.
The same measure, in the same setting: to `O=S(=O)(F)C(F)(F)C(F)(F)C(F)(F)C(F)(F)F` belongs “inactive”.
Turning to `COC(F)(C(F)(F)C(F)(F)F)C(F)(C(F)(F)F)C(F)(F)F` (configuration not stated), the result was inactive.
Still for that read-out and setting: under `C=CCOC(F)(C(F)(F)F)C(F)(F)F` stands “inactive”.
